GRP78 ERSR act = ER stress response induction in glioma | U87-MG GRP78 promoter luciferase reporter, 16 h | Potency, µM, most hits filed as activators | 0.02% of 420,000 active | AID 602332; also: series mostly up to about 76 µM; nearly all actives have a fitted effect of over 35% in size
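Stably transfected U87-MG glioma cells carrying a GRP78-based luciferase sensor; 16 h compound incubation. Luminescence end-point read 10 min after Bright-Glo addition at room temperature.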
G9a block = inhibitors of human histone lysine methyltransferase G9a; Q96KQ7; G9a H3K9 monomethylation, AlphaScreen, 2 h; Potency, µM (highest dose often 102 µM), most hits filed as inhibitors; 8.8% of 350,000 active; also: nearly all actives have a fitted effect of over 75% in size
Target sequence (Q96KQ7 913-1193 limits assumed): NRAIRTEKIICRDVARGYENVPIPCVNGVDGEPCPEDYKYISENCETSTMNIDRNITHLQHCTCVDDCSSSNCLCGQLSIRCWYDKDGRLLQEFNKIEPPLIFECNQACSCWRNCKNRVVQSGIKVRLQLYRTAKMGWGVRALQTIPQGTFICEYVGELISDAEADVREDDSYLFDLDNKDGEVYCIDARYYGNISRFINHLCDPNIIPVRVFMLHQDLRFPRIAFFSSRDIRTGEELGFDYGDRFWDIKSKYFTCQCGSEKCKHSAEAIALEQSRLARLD
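Readings reflect AlphaScreen signal from monomethyl-H3K9 antibody detection. HMT at 20 nM; substrate b-H3K9 500 nM; cofactor SAM 20 uM; 2 h RT reaction; compounds tested as titrations in qHTS with 15 min preincubation.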
12-LOX inh = ALOX12 (human) lipoxygenase inhibition; P18054; purified 12hLO, xylenol orange hydroperoxide absorbance; Potency, µM (doses to about 108 µM), actives largely listed as inhibitors; 1.1% of 580,000 active
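Purified human 12hLO at 150 nM in 25 mM Hepes, 0.01% Triton X-100, pH 7.0, preincubated 15 min at room temperature with compound. Reaction started with 40 uM arachidonic acid, 30 min at room temperature. Hydroperoxide measured by Fe-xylenol orange, 573/405 nm absorbance ratio.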
Sfp PPTase inh = Sfp phosphopantetheinyl transferase inhibition | 3.5% of 310,000 active | Q9F4F7 | AID 1490 | Biochemical Sfp PPTase activity, qHTS | Potency, µM, most hits filed as inhibitors;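 also: the enzyme is Sfp with the accession as filed and its product quenches rhodamine fluorescence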
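Sfp 15 nM + cpd, 15 min RT; start w/ rhodamine-CoA 5 uM, BHQ-2-YbbR 12.5 uM (final); 50 mM Hepes pH 7.6, 10 mM MgCl2, 0.01% NP-40, 0.01% BSA; read 525/598 nm at 0 and 30 min.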
VDR inhibitor = inhibitors of human vitamin D receptor; Potency, µM, most hits filed as inhibitors; VDR-SRC2-3 peptide fluorescence polarization, 2 h; 0.93% of 400,000 active
Target sequence (P11473 whole entry, looked up): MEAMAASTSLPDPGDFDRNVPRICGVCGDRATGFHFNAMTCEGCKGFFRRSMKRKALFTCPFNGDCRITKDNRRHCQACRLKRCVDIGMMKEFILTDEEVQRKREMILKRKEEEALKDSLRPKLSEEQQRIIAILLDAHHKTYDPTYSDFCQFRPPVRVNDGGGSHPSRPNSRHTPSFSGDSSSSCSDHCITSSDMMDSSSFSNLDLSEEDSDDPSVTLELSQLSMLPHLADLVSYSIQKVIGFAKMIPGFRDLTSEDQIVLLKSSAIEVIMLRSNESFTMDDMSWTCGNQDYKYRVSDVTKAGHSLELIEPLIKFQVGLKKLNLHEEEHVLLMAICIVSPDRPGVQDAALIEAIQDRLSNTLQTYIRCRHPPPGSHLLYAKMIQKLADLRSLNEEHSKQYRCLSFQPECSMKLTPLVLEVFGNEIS
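VDR–SRC2-3 interaction, FP format. Cmpds 23 nl via pintool, brief spin, 2 h ambient incubation.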
A number is an active result; . = inactive; ? = inconclusive; / = no result given; ! = a repeat was not active; [ ] = another dose, or the depositor's remark. The entries come from a sample that favours hits as a whole. Calls follow the shape of the dose curve; as a rule, active = well fitted curve in the direction sought with a large enough effect; inconclusive = small, poorly fitted or top-dose-only effect, or another doubt; inactive = no such curve, though single readings can be large; an effect the other way counts as inactive or inconclusive.

SMILES	GRP78 ERSR act	G9a block	12-LOX inh	Sfp PPTase inh	VDR inhibitor
O=C(O)c1ncn(Cc2ccc(Br)cc2)c1C(=O)O	.	3.98µM	.	50.1µM	.
CSc1ccc(-c2nc3cccc(C)n3c2Nc2ccc3c(c2)OCO3)cc1	.	5.6µM	?	/	.
Cc1cc(=O)n2c(C(=O)NCc3ccccc3)c(C(=O)Nc3cccc(C)c3C)sc2n1	/	/	.	/	/
CC1C=C[C@@H]2[C@H](C1)C(=O)N(Cc1ccccc1)[C@H]2c1ccccc1Br (stereo partly drawn)	.	?	/	.	45µM
Nc1nc(Nc2cccc(F)c2)nc2ccccc12	.	56.2µM	?	.	.
C#CCOc1ccc(/C=C2/C(=O)N(c3ccc(S(N)(=O)=O)cc3)N=C2C)cc1OC	.	/	?	/	/
CC(C)CSc1n[nH]c(=S)s1	.	1.8µM	22µM	35µM	.
COc1ccc(-c2nn(-c3ccccc3)cc2CN2C[C@@H](C)O[C@@H](C)C2)c(F)c1	/	/	.	/	/
Cn1c(=O)c2c(ncn2CCC(=O)N2CCN(Cc3ccccc3)CC2)n(C)c1=O	/	/	.	/	/
COc1cc(C(=O)Nc2ccc3oc(=O)ccc3c2)ccc1OC(F)F	/	/	.	/	/
CCN1CCN(c2nc3ccccc3nc2C(C#N)S(=O)(=O)c2ccc(Cl)cc2)CC1 (stereo not drawn)	/	/	45µM	/	/
Cc1ccccc1S(=O)(=O)NC1OC(=O)C(Cl)=C1Cl (stereo not drawn)	.	.	?	.	?
O=C(Nc1nnc(-c2ccco2)o1)c1ccc([N+](=O)[O-])s1	.	45µM	?	.	.
COc1cccc2[nH]c(C(=O)N3CCC(c4nnc5ccccn45)CC3)cc12	/	/	.	/	/
O=C(COC(=O)c1ccc(-c2ccc([N+](=O)[O-])cc2)o1)NC(=O)NC12CC3CC(CC(C3)C1)C2	.	?	.	.	.
O=c1[nH]c2cc3c(cc2c(=O)n1CCc1nc(-c2ccccc2)no1)OCO3	/	/	.	/	/
CCN(CC)c1ccc(C(=O)c2ccccc2C(=O)O)c(O)c1	.	.	?	.	.
CCc1ccc(C(=O)/C=C/c2cccc([N+](=O)[O-])c2)cc1	/	/	.	/	/
CC(C=CC=C(C)C=CC1=C(C)CCCC1(C)C)=CC=CC=C(C)C=CC=C(C)C=CC1=C(C)CCCC1(C)C	/	/	.	/	/
O=[N+]([O-])c1ccc(-c2csc(Nc3cccc4ccccc34)n2)cc1	/	/	.	/	/
COc1cccc(C(=O)N2CC3(Cc4ccccc4N([S+](C)(=O)[O-])C3)C2)c1	/	/	.	/	/
Cc1c(-c2ccccc2)oc2c(C(=O)N3CCN(CC(=O)NC(C)(C)C)CC3)cccc2c1=O	/	/	.	/	/
CC(C)c1ccc(NC(=O)CNCC(c2ccccc2)N(C)C)cc1 (stereo not drawn)	.	35.5µM	.	?	.
COc1cccc(Oc2c(C)oc3cc(OCc4ccc(F)cc4)ccc3c2=O)c1	/	/	.	/	/
CCN(CC)c1ccc(NS(=O)(=O)c2ccc(OC)cc2)cc1	.	16µM	.	.	.
SMILES	GRP78 ERSR act	G9a block	12-LOX inh	Sfp PPTase inh	VDR inhibitor
Cc1cccc(OCCSc2nc3ccccc3n2CC(=O)N2CCOCC2)c1C	.	10µM	.	/	.
Cc1ccc(NC(=O)/C=C/c2ccc(C)o2)c(C)c1	.	11.2µM	.	/	.
C/C=C/c1ccc(OCCOCCNCc2ccccc2)c(OC)c1	.	7.9µM	?	.	.
C/C(=N\Nc1nnc(Cl)c2ccccc12)c1ccc([N+](=O)[O-])cc1	/	/	.	/	/
CCc1nnc(NC(=O)c2cccc(S(=O)(=O)N3CC(c4ccccc4)CC3=O)c2)s1 (stereo not drawn)	.	.	.	.	.
Cc1nonc1CN(C)C(=O)c1ccc(OC2CCN(Cc3ccccn3)CC2)cc1	.	?	.	.	.
O=c1c2c(-c3ccc([N+](=O)[O-])cc3)csc2nc2n1CCCCC2	.	35.5µM	.	.	.
CCCCc1ccc(-c2nc(N)n[nH]2)cc1	.	.	.	.	.
Cn1c(=O)c2c(ncn2CC(=O)N/N=C/C(Cl)=C/c2ccccc2)n(C)c1=O	.	.	.	.	.
CCc1noc(-c2ccn3c(CNC(=O)c4cccc(Cl)c4)nnc3c2)n1	/	/	.	/	/
Cc1ccc(C(=O)NCC#N)cc1	.	.	.	.	.
CC(=O)N1CC[n+]2c(-c3ccc(Cl)cc3)csc21	.	14µM	?	?	20µM
Cc1ccc(-n2c(N)c(C(=O)N3CCOCC3)sc2=S)cc1	.	?	?	.	89µM
COc1ccc(N2CCN(c3cc(C4CC(N)C4)nc(N)n3)CC2(C)C)cc1 (stereo not drawn)	/	/	.	/	/
CCOC(=O)C1CCCCN1Cc1cccc(Oc2ccccc2)c1 (stereo not drawn)	.	.	14.1µM	.	.
O=C(Nc1cccc2ccccc12)O[C@@H]1CO[C@H]2[C@@H]1OC[C@@H]2NC(=S)Nc1cccc2ccccc12	/	/	50µM	/	/
Cc1cc2oc(C(=O)NCC(c3cccs3)N3CCCCCC3)cc(=O)c2cc1C (stereo not drawn)	/	/	.	/	/
Cc1cc(N)c2ccccc2[n+]1CCCCCCCCCC[n+]1c(C)cc(N)c2ccccc21	.	50.1µM!	?	4.47µM!	.
Cc1nc2cc(NC(C)C(=O)Nc3ccc(Cl)cc3)ccc2o1 (stereo not drawn)	/	/	.	/	/
Cn1nc(C(=O)Nc2nc3ccccc3[nH]2)ccc1=O	.	32µM	.	.	.
CCCc1[nH]n(-c2ccc([N+](=O)[O-])cc2)c(=O)c1C(C)=NCc1ccncc1	.	35µM	?	.	.
Cc1cc(C)c(OCCN2CCCC2)c(Cl)c1	.	45µM	.	.	.
Cc1ccc(O)c(Nc2c3ccccc3nc3ccccc23)c1	.	?	.	.	.
CC(=C/c1ccccc1)/C=N/n1c(-c2ccco2)n[nH]c1=S	.	0.56µM	?	?	.
Cc1ccc(/C=N/n2c(-c3ccc(Cl)cc3)n[nH]c2=S)s1	.	?	.	.	.
SMILES	GRP78 ERSR act	G9a block	12-LOX inh	Sfp PPTase inh	VDR inhibitor
CCc1ccc(/C=C/C(=O)c2ccc(CC(=O)O)cc2)cc1	/	/	.	/	/
COc1ccc(CCNC(=O)CS(=O)(=O)c2cn(CC(=O)N(C(C)C)C(C)C)c3ccccc23)cc1OC	.	.	?	.	.
O=C(O)Cc1nc(-c2cccnc2)sc1-c1ccc(Br)cc1	.	?	28µM	.	.
CCCCC1=CC2=C(c3ccco3)C(=O)C(C)(OC(=O)c3ccc(OC)cc3)C(=O)C2=CN1CCOC (stereo not drawn)	.	?	.	.	.
CN(c1ccccc1)S(=O)(=O)c1ccc(C(=O)Nc2nnc(C3=COCCO3)o2)cc1	.	35µM	.	.	.
Cn1cc(C(=O)NCCNC(=O)c2cccs2)c2ccccc21	/	/	.	/	/
O=C(CC(Sc1ccc(Br)cc1)C(=O)O)c1ccc(F)cc1 (stereo not drawn)	.	?	.	45µM	13µM
Cc1ccccc1Cn1c(=O)n(CCCC(=O)NCc2ccc3c(c2)OCO3)c(=O)c2ccccc21	/	/	.	/	/
O=C1CNC(=O)N1c1ccc(Cl)cc1	.	.	.	.	.
CN(C)c1ccc(NC(=O)C2CCCN(S(=O)(=O)c3ccccc3)C2)cc1 (stereo not drawn)	.	8.9µM	?	.	.
CCc1ccc(NCc2ccc(OC)c(Cn3ccnc3)c2)cc1	.	39.8µM	.	.	.
CCOc1ccc(Br)cc1S(=O)(=O)Nc1ccc(N2CCOCC2)cc1	.	11µM	.	.	.
COc1ccc(C(=O)Nc2ccc(N3CCOCC3)cc2)cc1S(=O)(=O)NC1CCCC1	.	32µM	.	.	.
